Measured values from PubChem BioAssay.
Unmarked numbers belong to inactive results. For some assays here: Results with a measured potency or affinity are listed apart. Active and inactive are the calls of the source. Unless noted, the rule behind the calls is not given here.

Legend:
[1] = antimalarial activity against Dd2 strain (AID 2302;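 active = growth inhibition above 50% at the single 2 µM test dose, taken to imply half-maximal potency below 2 µM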;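 note: 0% = DMSO untreated growth and 100% = chloroquine plus artemisinin killed control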); conditions: P. falciparum Dd2 in RBCs, LDH growth readout, 72 h; at 2 µM; hits give high values
[2] = human hepatoma cell viability loss – ATP luminescence, cytotoxicity control for P. falciparum antimalarial project, primary screen (AID 2303;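 active = inhibition above 50%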;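 note: 0% = DMSO wells and 100% = digitonin-killed cells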); conditions: HepG2 viability, 24-48 h, at 10 µM, hits give high values
[3] = molecular target: L-lactate dehydrogenase (Plasmodium falciparum (isolate CDC / Honduras)) (UniProt Q27743); assay: PfLDH activity inhibition – cell lysate, 3D7 strain, counter-screen for P. falciparum growth inhibition project (AID 2304);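 note: 0% = vehicle and 100% = reference inhibitor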; conditions: P. falciparum 3D7 crude extract, LDH APAD/NBT absorbance; at 2 µM; hits give high values
[4] = inhibition of 3D7 malaria parasite growth – strain 3D7 (AID 2306);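 note: 0% = DMSO wells and 100% = chloroquine plus artemisinin control wells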; conditions: P. falciparum 3D7 erythrocytic growth, LDH absorbance, 72 h; at 2 µM; hits give high values
[5] = molecular target: Calcium-dependent protein kinase 1 (Plasmodium falciparum (isolate 3D7)) (UniProt P62344); assay: PfCDPK1 kinase inhibitors, biochemical, TCAMS library (AID 1159585; cut-off not given, nearly all actives have IC50 up to about 0.98 µM;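 note: inhibitors leave more ATP so luminescence rises with inhibition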); conditions: recombinant PfCDPK1, Kinase-Glo ATP depletion luminescence
[6] = molecular target: Plasmodium falciparum protein kinase 6 (PK6, PF3D7_1337100) (UniProt Q8IDW1); assay: PfPK6 kinase inhibitors, biochemical, TCAMS library (AID 1159586); conditions: recombinant PfPK6, Kinase-Glo ATP depletion luminescence
[7] = molecular target: Protein kinase 7 (PK7), Plasmodium falciparum 3D7 (PF3D7_0213400) (UniProt Q7YTF7); assay: inhibition of Plasmodium PK7 catalytic activity – biochemical, TCAMS antimalarial set, Kinase-Glo luminescence (AID 1159587); conditions: recombinant PfPK7, Kinase-Glo ATP depletion luminescence
[8] = molecular target: Calcium-dependent protein kinase 4 (Plasmodium falciparum (isolate 3D7)) (UniProt Q8IBS5); assay: PfCDPK4 kinase inhibitors, biochemical, TCAMS library (AID 1159588; cut-off not given, nearly all actives have IC50 up to about 0.91 µM); conditions: recombinant PfCDPK4, Kinase-Glo ATP depletion luminescence
Calcium-dependent protein kinase 4 (Plasmodium falciparum (isolate 3D7)), sequence (Q8IBS5 whole entry, looked up): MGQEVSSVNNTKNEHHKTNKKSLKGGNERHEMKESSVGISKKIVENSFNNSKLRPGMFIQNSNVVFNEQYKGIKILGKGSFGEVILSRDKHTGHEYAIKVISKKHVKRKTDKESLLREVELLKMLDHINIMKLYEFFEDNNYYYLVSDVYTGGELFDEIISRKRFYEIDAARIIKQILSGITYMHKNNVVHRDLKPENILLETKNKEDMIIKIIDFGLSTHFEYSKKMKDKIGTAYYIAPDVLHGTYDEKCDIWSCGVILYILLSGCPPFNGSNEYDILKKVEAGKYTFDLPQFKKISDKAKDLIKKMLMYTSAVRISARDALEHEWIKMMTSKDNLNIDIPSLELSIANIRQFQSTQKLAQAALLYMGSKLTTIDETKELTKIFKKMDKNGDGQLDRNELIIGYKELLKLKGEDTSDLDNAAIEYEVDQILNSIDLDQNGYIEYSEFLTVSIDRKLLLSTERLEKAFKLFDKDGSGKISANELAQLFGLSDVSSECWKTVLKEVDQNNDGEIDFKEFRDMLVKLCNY

Protein kinase 7 (PK7), Plasmodium falciparum 3D7 (PF3D7_0213400), sequence (Q7YTF7 1-343): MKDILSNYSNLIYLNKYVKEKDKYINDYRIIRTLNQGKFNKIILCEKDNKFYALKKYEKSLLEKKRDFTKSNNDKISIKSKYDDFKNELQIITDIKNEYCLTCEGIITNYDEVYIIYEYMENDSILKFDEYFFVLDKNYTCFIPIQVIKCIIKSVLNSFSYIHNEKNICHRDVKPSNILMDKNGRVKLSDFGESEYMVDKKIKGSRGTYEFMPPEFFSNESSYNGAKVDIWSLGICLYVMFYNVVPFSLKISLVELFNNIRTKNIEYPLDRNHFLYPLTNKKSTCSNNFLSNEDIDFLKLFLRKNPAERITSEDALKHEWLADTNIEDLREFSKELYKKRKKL
L-lactate dehydrogenase (Plasmodium falciparum (isolate CDC / Honduras)), sequence (Q27743 whole entry, looked up): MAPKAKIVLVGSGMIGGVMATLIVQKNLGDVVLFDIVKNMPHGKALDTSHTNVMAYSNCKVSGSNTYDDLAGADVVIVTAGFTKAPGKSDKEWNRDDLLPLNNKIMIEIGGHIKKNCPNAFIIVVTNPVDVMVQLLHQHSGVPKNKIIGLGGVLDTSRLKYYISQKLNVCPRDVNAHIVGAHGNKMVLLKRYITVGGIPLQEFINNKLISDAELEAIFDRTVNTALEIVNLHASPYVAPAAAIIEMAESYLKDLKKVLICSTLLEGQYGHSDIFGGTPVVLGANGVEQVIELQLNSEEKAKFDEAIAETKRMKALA
Plasmodium falciparum protein kinase 6 (PK6, PF3D7_1337100), sequence (Q8IDW1 1-305): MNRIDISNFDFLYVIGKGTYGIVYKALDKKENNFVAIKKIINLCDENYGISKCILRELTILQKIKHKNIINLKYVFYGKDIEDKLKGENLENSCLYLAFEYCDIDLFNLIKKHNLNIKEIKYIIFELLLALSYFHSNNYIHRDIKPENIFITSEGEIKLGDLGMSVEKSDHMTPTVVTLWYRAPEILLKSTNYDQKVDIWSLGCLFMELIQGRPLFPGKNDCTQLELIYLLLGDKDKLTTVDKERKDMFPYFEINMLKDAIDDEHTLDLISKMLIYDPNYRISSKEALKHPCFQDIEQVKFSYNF
Calcium-dependent protein kinase 1 (Plasmodium falciparum (isolate 3D7)), sequence (P62344 whole entry, looked up): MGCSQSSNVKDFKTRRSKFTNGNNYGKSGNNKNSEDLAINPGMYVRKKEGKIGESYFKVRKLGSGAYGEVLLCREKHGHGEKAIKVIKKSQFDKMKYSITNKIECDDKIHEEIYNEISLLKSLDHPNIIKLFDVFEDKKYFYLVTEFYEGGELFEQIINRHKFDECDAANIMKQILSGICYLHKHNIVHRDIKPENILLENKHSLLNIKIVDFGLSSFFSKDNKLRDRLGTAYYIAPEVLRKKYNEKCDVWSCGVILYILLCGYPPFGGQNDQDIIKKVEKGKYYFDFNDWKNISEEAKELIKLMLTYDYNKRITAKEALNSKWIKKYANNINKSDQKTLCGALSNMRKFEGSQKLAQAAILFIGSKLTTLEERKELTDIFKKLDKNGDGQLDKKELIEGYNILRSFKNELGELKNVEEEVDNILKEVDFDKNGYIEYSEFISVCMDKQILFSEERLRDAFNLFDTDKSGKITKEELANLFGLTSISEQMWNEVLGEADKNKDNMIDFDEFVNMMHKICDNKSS

Structure (SMILES)	growth inhibition [1]	inhibition [2]	inhibition [3] [%]	growth inhibition [4]	outcome [5]	outcome [6]	outcome [7]	outcome [8]
Cc1cc(-c2ccc3c(c2)CCN(CCC2CCC(NC(=O)/C=C/c4cccc(Cl)c4)CC2)CC3)on1 (stereo not given)	49%	16%	-4	101% (active)	inactive	inactive	inactive	inactive
COc1ccccc1N1CCN(C(C(=O)NCc2ccc(C)cc2)c2ccc(C)cc2)CC1 (stereo not given)	79% (active)	12%	6	92% (active)	inactive	inactive	inactive	inactive
O=C(Nc1ccc(F)c(F)c1)c1ccc(CN2CCCN(Cc3cccc(F)c3)CC2)cc1	12%	51% (active)	-6	83% (active)	inactive	inactive	inactive	inactive
Cc1cc(-c2ccc(NC(=O)Nc3ccc4nccc(N5CCN(C)CC5)c4c3)cc2C)cc(C)n1	76% (active)	-2%	4	100% (active)	inactive	inactive	inactive	inactive
O=C(Nc1cc(Cl)ccc1-n1cncn1)C1(c2ccccc2)CC1	91% (active)	3%	-2	98% (active)	inactive	inactive	inactive	inactive
COc1ccc(C=NNc2cc(C)nc3c(C)cccc23)c2ccccc12	98% (active)	3%	0	102% (active)	inactive	inactive	inactive	inactive
O=C(OCc1ccccc1)N1CCc2c([nH]c3ccccc23)C1CCC(F)(F)F (stereo not given)	81% (active)	0%	3	94% (active)	inactive	inactive	inactive	inactive
CCOc1ccc(-c2nonc2NC(=O)c2ccc(Cl)cc2)cc1OCC	47%	28%	-2	94% (active)	inactive	inactive	inactive	inactive
CC(C)CCn1c(Sc2ccc(C#N)c([N+](=O)[O-])c2)nnc1-c1cccc(Cl)c1	82% (active)	33%	0	96% (active)	inactive	inactive	inactive	inactive
CC1CN(CC(O)Cn2c3ccc(Br)cc3c3cc(Br)ccc32)CC(C)O1 (stereo not given)	100% (active)	-1%	3	102% (active)	inactive	inactive	inactive	inactive
Cc1[nH]c2ccccc2c(=O)c1Br	84% (active)	2%	3	94% (active)	inactive	inactive	inactive	inactive
Fc1ccc2nc(-c3ccc(-c4ccc(CNCc5cnn(-c6ccccc6)n5)cc4)cc3)[nH]c2c1	47%	41%	1	98% (active)	inactive	inactive	inactive	inactive
COC(=O)c1ccc(CN2CCC(N(Cc3cccc(Oc4ccccc4)c3)S(=O)(=O)c3ccc(NC(C)=O)cc3)CC2)cc1	86% (active)	-1%	-6	82% (active)	inactive	inactive	inactive	inactive
N#CCCN1CCN(Cc2cccc(-c3ccc(-c4nc5ccccc5[nH]4)s3)c2)CC1	8%	48%	-4	96% (active)	inactive	inactive	inactive	inactive
Cc1c(NCCCNCc2cc(Cl)cc(Cl)c2Cl)[nH]c2ccccc2c1=O	86% (active)	35%	-2	101% (active)	inactive	inactive	inactive	inactive
Cc1cc(NC(=O)NCCN2CCC(NC(=O)c3ccc(F)cc3)CC2)c2ccccc2n1	76% (active)	-6%	-2	99% (active)	inactive	inactive	inactive	inactive
CNCc1ccc(-c2cccc(CNCc3ccc(-c4ccccc4)cc3)c2)c(C(=O)OC)c1	19%	25%	3	92% (active)	inactive	inactive	inactive	inactive
CN1CCN(c2ccnc3cc4ccccc4cc23)CC1	49%	11%	-9	93% (active)	inactive	inactive	inactive	inactive
O=[N+]([O-])c1ccc(C2=NN(S(=O)(=O)c3c(Cl)cc(Cl)cc3Cl)CCCC2)cc1	98% (active)	5%	0	99% (active)	inactive	inactive	inactive	inactive
O=c1cc(NCCCNC2CCCc3c2ccc2ccccc32)[nH]c2ccccc12 (stereo not given)	30%	-1%	-2	94% (active)	inactive	inactive	inactive	inactive

Structure (SMILES)	growth inhibition [1]	inhibition [2]	inhibition [3] [%]	growth inhibition [4]	outcome [5]	outcome [6]	outcome [7]	outcome [8]
ON=C1c2cc(OCCN3CCCCC3)c(Cl)cc2-c2cc(Cl)c(OCCN3CCCCC3)cc21	98% (active)	99% (active)	5	97% (active)	inactive	inactive	inactive	inactive
FC(F)(F)COc1ccc2ccccc2c1CCNCCCCNCCc1c(OCC(F)(F)F)ccc2ccccc12	53% (active)	99% (active)	0	100% (active)	inactive	inactive	inactive	inactive
C=CCn1c(=N)c(C(=O)NC2CCCCC2)cc2c(=O)n3cccc(C)c3nc21	58% (active)	0%	4	92% (active)	inactive	inactive	inactive	inactive
O=C(Nc1cccc(-c2ccc(-c3nc4ccc(F)cc4[nH]3)cc2)c1)c1ccoc1	6%	39%	-7	85% (active)	inactive	inactive	inactive	inactive
Cc1cc(I)ccc1Nc1nc2nonc2nc1Nc1ccc(I)cc1C	96% (active)	78% (active)	-2	100% (active)	inactive	inactive	inactive	inactive
Cc1cc(N(C)C2CCN(CC3CCCCC3)C2)nc(Nc2ccc(Br)cc2)n1 (stereo not given)	38%	14%	-1	98% (active)	inactive	inactive	inactive	inactive
COCCNCc1ccc(-c2ccc(CNC3CCN(Cc4ccccc4)CC3)cc2)cc1	61% (active)	22%	-4	100% (active)	inactive	inactive	inactive	inactive
Cc1nc(-c2cccc(Nc3nccc(NCC(O)c4ccccc4C(F)(F)F)n3)c2)cs1 (stereo not given)	50% (active)	48%	5	97% (active)	inactive	inactive	inactive	inactive
Cc1cc(N[C@@H](Cc2ccccc2)C(=O)NCCOc2ccccc2)nc(NCCc2ccccn2)n1	42%	12%	-2	92% (active)	inactive	inactive	inactive	inactive
O=C(NC1CCN(Cc2ccccc2)CC1)c1cccc(Nc2nc(-c3ccccc3)cs2)c1	3%	70% (active)	3	84% (active)	inactive	inactive	inactive	inactive
Cn1cnc(CCNC(=O)c2ccc(-c3cccc(-c4nc5ccc(F)cc5[nH]4)c3)cc2)c1	24%	23%	-5	100% (active)	inactive	inactive	inactive	inactive
c1ccc(-c2nc(Nc3nc4ccccc4[nH]3)[nH]c2-c2ccccc2)cc1	61% (active)	14%	-5	96% (active)	inactive	inactive	inactive	inactive
O=C(Nc1ccc(Cl)c(Cl)c1)N1CCc2ccc(OCCCN3CCCCC3)cc2CC1	-2%	27%	-2	92% (active)	inactive	inactive	inactive	inactive
C=CCc1cc(Br)ccc1OCCCON1C(N)=NC(N)=NC1(C)C	97% (active)	61% (active)	2	95% (active)	inactive	inactive	inactive	inactive
c1nc2nc3c(c(Nc4ccc5c(c4)CCC5)n2n1)CCC3	70% (active)	-1%	-5	87% (active)	inactive	inactive	inactive	inactive
Cc1cc(=O)oc2c1ccc1oc(C(O)c3ccc(Cl)cc3)c(C)c12 (stereo not given)	96% (active)	-7%	1	95% (active)	inactive	inactive	inactive	inactive
N#Cc1ccc(-c2ccc(C(=O)NCCCCN3CCC(n4cnc5ccccc54)CC3)cc2)cc1	2%	15%	-3	94% (active)	inactive	inactive	inactive	inactive
O=C(C=Cc1ccc(Cl)c(Cl)c1)NCCCCCN1CCC(CCNC(=O)C(c2ccccc2)c2ccccc2)CC1	43%	61% (active)	4	90% (active)	inactive	inactive	inactive	inactive
Cc1ccc(C(=O)Nc2ccc(F)c(F)c2F)cc1S(=O)(=O)N1CCCCC1	69% (active)	3%	-8	92% (active)	inactive	inactive	inactive	inactive
COc1ccccc1N1CCN(CCCCNC(=O)c2ccc(NC(=O)c3cc(Cl)cc(Cl)c3)cc2)CC1	75% (active)	9%	2	101% (active)	inactive	inactive	inactive	inactive
